Data on 34 compounds can be found in PubChem BioAssay (NCATS).

For assay [1], the target named is Rap guanine nucleotide exchange factor 3 (Homo sapiens) (UniProt O95398). The assay is described as follows: Confirmatory qHTS for agonist of cAMP-regulated guanine nucleotide exchange factor 3 (EPAC1) (AID 1645881).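 Note: EPAC1 catalysed release of BODIPY-GDP from Rap1B seen as fluorescence loss; 100% = effect of cAMP agonist control; nearly all actives have a fitted effect of over 75% in size.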
For assay [2] the target is unchanged. The assay is described as follows: Counterscreen qHTS for antagonist of cAMP-regulated guanine nucleotide exchange factor 3 (EPAC1) (AID 1645888).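 Note: fluorescence loss as bound BODIPY-GDP is released from Rap1B; % of control where 0% means no effect.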 The essentials:
(§1)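 Rap1B–BODIPY-GDP (250 nM) with 50 uM GDP; compounds pin-transferred to 9.74 nM–152 uM final (activator) or from 7.32 nM upwards (inhibitor). Fluorescence Ex/Em 480/540 nm read at 5 and 30 min, then after adding cAMP or buffer, at room temperature.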

Assay [3] has the same target. The assay is described as follows: Counterscreen qHTS for agonist of cAMP-regulated guanine nucleotide exchange factor 3 (EPAC1) (AID 1645889). Note: % of control where 0% means no effect; nearly all actives have a fitted effect of over 40% in size. The essentials: as §1
Assay [4] deals with Rap guanine nucleotide exchange factor 4 (Homo sapiens) (UniProt Q8WZA2). In words: Confirmatory qHTS for agonist of cAMP-regulated guanine nucleotide exchange factor 4 (EPAC2) (AID 1645884). For activation: % is set by controls: 0 for no effect and ±100 for the full control effect.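 Note: nucleotide exchange releases bodipy-GDP from Rap1 and this lowers its fluorescence; nearly all actives have a fitted effect of over 65% in size.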 Note: potency is the fitted concentration of half-maximal effect.
The target is the same in assay [5]. The assay is described as follows: Confirmatory qHTS for antagonist of cAMP-regulated guanine nucleotide exchange factor 4 (EPAC2) (AID 1645885). For activity change, negative = inhibition: % is set by controls: 0 for no effect and ±100 for the full control effect. Note: nearly all actives have a fitted effect of over 25% in size. Note: potency is the fitted concentration of half-maximal effect.

Results filed as inconclusive are left out. Values without a mark were called inactive. Calls of active or inactive are those of the source. Calls come from the whole dose curve; as a rule, active = well fitted curve in the direction sought with a large enough effect; inconclusive = small, poorly fitted or top-dose-only effect, or another doubt; inactive = no such curve, though single readings can be large; an effect the other way counts as inactive or inconclusive.

Sequence of Rap guanine nucleotide exchange factor 3 (Homo sapiens) (O95398 whole entry, looked up): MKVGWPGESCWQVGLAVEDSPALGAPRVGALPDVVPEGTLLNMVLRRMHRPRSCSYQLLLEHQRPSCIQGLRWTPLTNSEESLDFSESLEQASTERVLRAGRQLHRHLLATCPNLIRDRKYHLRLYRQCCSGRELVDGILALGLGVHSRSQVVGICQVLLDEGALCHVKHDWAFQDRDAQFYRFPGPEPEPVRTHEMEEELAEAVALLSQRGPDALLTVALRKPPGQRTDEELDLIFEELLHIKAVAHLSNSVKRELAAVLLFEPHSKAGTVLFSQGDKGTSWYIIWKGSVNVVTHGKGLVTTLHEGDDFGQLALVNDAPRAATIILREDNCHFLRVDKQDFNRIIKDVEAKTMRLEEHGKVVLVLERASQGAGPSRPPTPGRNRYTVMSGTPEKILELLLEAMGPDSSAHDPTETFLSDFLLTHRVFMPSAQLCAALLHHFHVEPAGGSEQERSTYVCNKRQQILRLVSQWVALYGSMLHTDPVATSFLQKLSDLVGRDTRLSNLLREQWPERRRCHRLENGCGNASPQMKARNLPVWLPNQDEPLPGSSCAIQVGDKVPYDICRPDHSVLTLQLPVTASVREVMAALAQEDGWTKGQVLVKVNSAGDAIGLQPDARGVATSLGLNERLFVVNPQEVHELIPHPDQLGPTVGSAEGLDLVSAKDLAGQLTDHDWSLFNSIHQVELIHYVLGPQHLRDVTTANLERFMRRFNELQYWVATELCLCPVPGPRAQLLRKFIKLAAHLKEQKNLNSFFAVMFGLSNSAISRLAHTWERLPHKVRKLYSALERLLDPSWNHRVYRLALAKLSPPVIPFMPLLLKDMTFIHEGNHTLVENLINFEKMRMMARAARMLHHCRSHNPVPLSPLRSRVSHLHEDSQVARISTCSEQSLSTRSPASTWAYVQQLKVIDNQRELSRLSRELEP
Sequence of Rap guanine nucleotide exchange factor 4 (Homo sapiens) (Q8WZA2 whole entry, looked up): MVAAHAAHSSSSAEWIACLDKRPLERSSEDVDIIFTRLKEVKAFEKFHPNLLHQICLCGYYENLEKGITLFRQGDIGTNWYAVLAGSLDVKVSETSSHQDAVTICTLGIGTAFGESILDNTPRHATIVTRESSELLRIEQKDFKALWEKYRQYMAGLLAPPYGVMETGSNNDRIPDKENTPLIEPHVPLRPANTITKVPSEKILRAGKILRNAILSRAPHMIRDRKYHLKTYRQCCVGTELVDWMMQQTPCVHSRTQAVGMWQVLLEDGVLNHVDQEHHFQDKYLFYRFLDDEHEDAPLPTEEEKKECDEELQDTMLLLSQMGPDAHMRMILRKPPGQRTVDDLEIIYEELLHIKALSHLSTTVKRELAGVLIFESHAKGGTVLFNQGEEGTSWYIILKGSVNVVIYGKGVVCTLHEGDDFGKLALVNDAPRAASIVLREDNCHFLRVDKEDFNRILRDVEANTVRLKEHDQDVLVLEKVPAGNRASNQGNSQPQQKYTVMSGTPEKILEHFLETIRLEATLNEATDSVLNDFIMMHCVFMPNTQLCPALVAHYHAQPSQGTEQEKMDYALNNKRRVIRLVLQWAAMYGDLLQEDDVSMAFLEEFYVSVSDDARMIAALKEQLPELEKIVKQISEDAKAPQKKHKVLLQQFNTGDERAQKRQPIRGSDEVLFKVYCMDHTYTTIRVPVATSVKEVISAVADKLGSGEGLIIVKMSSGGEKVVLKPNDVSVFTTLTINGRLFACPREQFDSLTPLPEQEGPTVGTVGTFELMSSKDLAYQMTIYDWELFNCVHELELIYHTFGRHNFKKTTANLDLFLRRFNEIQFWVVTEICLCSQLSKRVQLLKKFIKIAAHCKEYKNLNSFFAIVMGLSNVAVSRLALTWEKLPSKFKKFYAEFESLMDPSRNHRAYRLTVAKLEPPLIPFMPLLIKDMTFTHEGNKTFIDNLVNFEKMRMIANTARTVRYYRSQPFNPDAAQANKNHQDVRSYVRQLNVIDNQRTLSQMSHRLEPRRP

Take `COC(=O)c1ccc2nc(-c3cccc(Cl)c3)c(Cc3ccccc3)n2c1`: the Potency entry in assay [1] was “inactive”. In assay [2], the activity change, negative = inhibition was -21.2% [at 30.8 µM]. In addition, in assay [3], the activation was 15.5% [at 30.8 µM].

As for `Cc1ccc(S(=O)(=O)CC(=O)c2cc3cccc(C)c3oc2=O)cc1`, the Potency result in assay [1], in assay [2] and in assay [3] was “inactive” in each case.

Consider `COc1ccc(C2CC(=O)Oc3cc(OC)c(OC)c(OC)c32)cc1` (stereo not given), for which, in assay [1], the Potency entry was “inactive”. For the same compound, in assay [2], the activity change, negative = inhibition was -24.9% [at 30.8 µM]. Further, in assay [3], the activation was 20% [at 30.8 µM].

With `COC(=O)c1ccc2nc(-c3ccc(C)cc3)c(Cc3ccsc3)n2c1`, the Potency entry in assay [1] is “inactive”. In assay [2], the activity change, negative = inhibition was 1.91% [at 30.8 µM]. In assay [3], the activation was 9.45% [at 30.8 µM].

Consider `COC(=O)c1ccc2nc(-c3ccc(C)cc3)c(Cc3cccc(F)c3)n2c1`, for which the Potency result in assay [1] and in assay [3] was “inactive” in each case.

Take `O=C1N(c2ccc(Cl)cc2)C(c2ccccc2)N2CCCN12` (stereo not given): the Potency result in assay [1] and in assay [2] was “inactive” in each case.

Regarding `COc1cccc(-c2coc3c(C)c4oc(=O)c(CCC(=O)O)c(C)c4cc23)c1`, the Potency entry in assay [1], in assay [2] and in assay [3] was “inactive” throughout.

For `CCC(=O)N1N=C(c2cccs2)CC1c1ccc(C)cc1` (stereo not given), the Potency result in assay [1], in assay [2] and in assay [3] was “inactive” each time.

With `CCC(=O)N(CCC(c1ccc(C)cc1)c1ccco1)Cc1ccco1` (stereo not given), the Potency result in assay [1] is “inactive”. Moreover, the activity change, negative = inhibition in assay [2] was -11.4% [at 30.8 µM]. In assay [3], the activation was 19.5% [at 30.8 µM].

Turning to `CCC(CC)C(=O)Nc1nc(-c2ccc3c(c2)CCN3C(=O)C2CC2)c(C)s1`, in assay [1], the Potency result is “inactive”. Further, the activity change, negative = inhibition in assay [2] was -24% [at 30.8 µM]. In addition, the activation in assay [3] was 26.5% [at 30.8 µM].

For `CCOC(=O)C1Oc2ccccc2C(c2ccc(OC)cc2)=C1C(=O)OC` (stereo not given), the Potency result in assay [1] and in assay [3] was “inactive” throughout.

With `Cn1ccc2c(-c3ccc(C(C)(C)C)cc3)cc3c(c21)C1CCC3O1` (stereo not given), the Potency entry in assay [1], in assay [2] and in assay [3] was “inactive” in each case.

In the case of `CCCC/C=C/[C@H](c1ccccc1)[C@H](CO)Cc1cccnc1`, the Potency result in assay [1] and in assay [3] was “inactive” throughout.

Regarding `O=C(COc1ccc(F)cc1Br)NCC1COc2ccccc2O1` (stereo not given), the Potency result in assay [1], in assay [2] and in assay [3] was “inactive” in each case.

As for `CSc1nc(N)c(C(=O)N(c2ccccc2)c2ccccc2)s1`, the Potency result in assay [1] was “inactive”. For the same compound, the activity change, negative = inhibition in assay [2] is -10.5% [at 30.8 µM]. Also, the activation in assay [3] is 22.8% [at 30.8 µM].

For the compound `CCCC(C(=O)Nc1ccc(S(=O)(=O)Nc2nccs2)cc1)c1ccccc1` (stereo not given), the Potency result in assay [1] was “inactive”. Further, the activity change, negative = inhibition in assay [2] is -24.2% [at 30.8 µM]. For the same compound, the activation in assay [3] was 8.61% [at 30.8 µM].

With `COc1ccc(S(=O)(=O)Nc2ccc(F)cc2)c(C)c1C`, the Potency result in assay [4] and in assay [2] was “inactive” throughout. For the same compound, the Potency in assay [5] is 5.36 µM (active).

Regarding `CCOC(=O)c1c(CC(C)C)csc1NC(C)=O`, the Potency entry in assay [1] and in assay [3] was “inactive” in each case.

`O=C(O)c1ccc(N/N=C/c2ccc(-c3ccc(Cl)cc3Cl)o2)cc1`: the Potency entry in assay [4], in assay [5] and in assay [2] was “inactive” in each case.

In the case of `C/C(=N\O)C(=O)OC1CC(C)CCC1C(C)C` (stereo not given), the Potency entry in assay [1] and in assay [3] was “inactive” in each case.

For `CCOC(=O)N1CCc2c(sc3c2c(=O)n(-c2ccc(F)cc2)c(=O)n3CC(=O)c2ccc(Cl)cc2)C1`, the Potency entry in assay [4], in assay [5] and in assay [2] was “inactive” throughout.

For `Cc1cc(C)c(S(=O)(=O)Nc2ccc3c(c2)CCC3)c(C)c1`, the Potency result in assay [1] and in assay [3] was “inactive” each time.

For the compound `N#C/C(=C\c1ccc(Sc2ccccc2)o1)c1nc2ccccc2[nH]1`, the Potency in assay [4] is 112 µM (active). The Potency result in assay [5] and in assay [2] was “inactive” each time.

On to `C/C(=N\N(Cc1ccccc1)c1ccccc1)c1ccncc1`, for which, in assay [4], the activation is -6.71% [at 17.1 µM, percent relative to cAMP agonist control]. Also, the Potency entry in assay [5] was “inactive”.

Consider `CCOC(=O)C1(C)C=C(Nc2ccc(C(N)=O)cc2)C(=O)N1c1ccccc1` (stereo not given), for which the Potency result in assay [4] and in assay [2] was “inactive” throughout. The Potency in assay [5] was 10.7 µM (active).

Turning to `CC(=O)N(CCC(c1ccco1)C(C)C)Cc1ccc(OC(C)C)cc1` (stereo not given), the Potency result in assay [1] and in assay [3] was “inactive” throughout.

Turning to `CC1=CC(=C(C#N)c2nc3ccccc3s2)C=C(C)N1Cc1ccco1`, the Potency entry in assay [4], in assay [5] and in assay [2] was “inactive” in each case.

As to `COc1ccc(C2Nc3ccccc3-c3cc(C)nn32)c(OC)c1` (stereo not given), the Potency result in assay [4], in assay [5] and in assay [2] was “inactive” throughout.

With `O=C1N(Cc2ccccc2Cl)c2ccccc2C1(O)c1c[nH]c2ccccc12` (stereo not given), the Potency result in assay [4], in assay [5] and in assay [2] was “inactive” each time.

Regarding `Oc1ccccc1N=Cc1c(O)ccc2ccccc12`, the activation in assay [4] is 0% [at 17.1 µM, percent relative to cAMP agonist control]. Also, in assay [5], the Potency entry is “inactive”. Besides, the activity change, negative = inhibition in assay [2] is -12% [at 30.8 µM].

Take `Nc1nc(N)c2c(ccc3c2ccn3Cc2cccc([N+](=O)[O-])c2)n1`: the Potency in assay [4] was 100 µM (active).

Take `Cc1c(CCC(=O)O)c(=O)oc2cc(OCc3ccccc3Br)ccc12`: the Potency entry in assay [4] and in assay [2] was “inactive” each time. In assay [5], the Potency was 84.9 µM (active).

With `CCc1nc2c(OCc3ccc(C(F)(F)F)cc3)cccn2c1N(C)C(=O)CC(C)C`, the Potency entry in assay [1] and in assay [3] was “inactive” throughout.

In the case of `COC(/C(=N/O)c1ccc(Cl)cc1)c1ccccc1` (stereo not given), the activation in assay [4] is 9.01% [at 17.1 µM, percent relative to cAMP agonist control]. For the same compound, the Potency result in assay [5] is “inactive”. Moreover, the activity change, negative = inhibition in assay [2] was -2% [at 30.8 µM].
